Five compounds from PubChem BioAssay can be followed below.

Calls of active or inactive are those of the source.

In assay [1] the test system is Human papillomavirus type 1a protein E7 (residues 44-93). In words: small molecules binding HPV E7 44-93 – biochemical, small-molecule microarray, residues 44-93, 635 nm fluorescence, primary screen (AID 1108).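 Also: E7 fragment applied at 1 µg/mL in TBST for 1 h at 4 C; score combines spot fluorescence with its signal to noise ratio.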 The settings on record: fluorescence 635 nm, higher = more signal.
Assay [2] can be described thus: hepatitis C replication reporter changes, two-sided – Huh7 cells, luciferase reporter, HCV replication inhibitor project, primary screen (AID 1109).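 Also: huh7 hepatoma cells harbouring a luciferase neomycin HCV replicon reporter; luciferase luminescence as measure of HCV replicon replication; test concentration not given here.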 As to conditions: Huh7 HCV replicon luciferase reporter, 48 h; higher = more signal.
For assay [3], the target named is Left-right determination factor 2 (Homo sapiens) (UniProt O00292). The experiment in a line: small molecules binding LEFTY2 protein – biochemical, small-molecule microarray, 635 nm fluorescence scan, primary screen (AID 1110). The settings on record: higher = more signal.
Sequence of Left-right determination factor 2 (Homo sapiens) (O00292 whole entry, looked up): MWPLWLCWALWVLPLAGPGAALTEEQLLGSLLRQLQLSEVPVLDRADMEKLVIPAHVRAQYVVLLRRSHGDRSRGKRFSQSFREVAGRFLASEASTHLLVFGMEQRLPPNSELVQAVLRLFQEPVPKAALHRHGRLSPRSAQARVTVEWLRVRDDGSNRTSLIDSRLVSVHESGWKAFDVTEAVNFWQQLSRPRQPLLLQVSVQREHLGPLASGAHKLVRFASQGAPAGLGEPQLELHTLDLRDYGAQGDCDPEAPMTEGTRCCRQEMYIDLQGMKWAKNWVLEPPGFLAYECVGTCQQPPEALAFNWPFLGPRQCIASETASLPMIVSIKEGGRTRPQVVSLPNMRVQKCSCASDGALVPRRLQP
In assay [4] the target is Calmodulin-1 (Homo sapiens) (UniProt P0DP23). In words: small molecules binding calmodulin-1 with EGTA – biochemical, small-molecule microarray, Cy5-labelled CALM1, profiling panel (AID 1111).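 Also: labelled calmodulin applied in Tris saline Tween buffer holding calcium plus EGTA and DTT.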 The settings on record: Cy5-CALM1 binding fluorescence, higher = more signal.
For assay [5] the target is unchanged. The experiment in a line: small molecules binding Ca-loaded calmodulin-1 – biochemical, small-molecule microarray, Cy5-labelled CALM1, plus calcium, artefact control for SMM control-protein annotation, profiling panel (AID 1112).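 Also: score merges spot fluorescence with signal to noise from triplicate slides.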 As to conditions: Cy5-CALM1 binding fluorescence, higher = more signal.
A short description of assay [6]: probe aWnt5a binding to arrayed compounds – biochemical, biotinylated probe, 635/667 nm fluorescence, primary screen (AID 1113).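 Also: score merges 667 nm fluorescence intensity with signal-to-noise per printed feature.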 As to conditions: small-molecule microarray, higher = more signal.
Assay [7] in a line: probe aShh binding to arrayed compounds – biochemical, biotinylated probe, 635/667 nm fluorescence, primary screen (AID 1114).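 Also: probe is biotin-labelled aShh protein from a stem cell growth factor screen; measures binding of labelled protein to compounds printed on the slide; score merges feature fluorescence at 667 nm with signal-to-noise.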 The settings on record: small-molecule microarray, higher = more signal.
Assay [8] in a line: probe aNog binding to arrayed compounds – biochemical, biotinylated probe, 635/667 nm fluorescence, primary screen (AID 1115).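 Also: probe is biotinylated aNog protein used at 0.15 µg/mL for 1 h at 4 C; z-score combines 667 nm fluorescence of each spot with its signal to noise.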 The settings on record: small-molecule microarray, higher = more signal.
Assay [9] deals with Torsin-1A-interacting protein 1 (Homo sapiens) (UniProt Q5JTV8). The experiment in a line: compound microarray binding of lysate hLAP1 – cell lysate, small-molecule microarray, COS7 lysate, 635/667 nm fluorescence, primary screen (AID 1116). As to conditions: 635 nm fluorescence, higher = more signal.
Sequence of Torsin-1A-interacting protein 1 (Homo sapiens) (Q5JTV8 whole entry, looked up): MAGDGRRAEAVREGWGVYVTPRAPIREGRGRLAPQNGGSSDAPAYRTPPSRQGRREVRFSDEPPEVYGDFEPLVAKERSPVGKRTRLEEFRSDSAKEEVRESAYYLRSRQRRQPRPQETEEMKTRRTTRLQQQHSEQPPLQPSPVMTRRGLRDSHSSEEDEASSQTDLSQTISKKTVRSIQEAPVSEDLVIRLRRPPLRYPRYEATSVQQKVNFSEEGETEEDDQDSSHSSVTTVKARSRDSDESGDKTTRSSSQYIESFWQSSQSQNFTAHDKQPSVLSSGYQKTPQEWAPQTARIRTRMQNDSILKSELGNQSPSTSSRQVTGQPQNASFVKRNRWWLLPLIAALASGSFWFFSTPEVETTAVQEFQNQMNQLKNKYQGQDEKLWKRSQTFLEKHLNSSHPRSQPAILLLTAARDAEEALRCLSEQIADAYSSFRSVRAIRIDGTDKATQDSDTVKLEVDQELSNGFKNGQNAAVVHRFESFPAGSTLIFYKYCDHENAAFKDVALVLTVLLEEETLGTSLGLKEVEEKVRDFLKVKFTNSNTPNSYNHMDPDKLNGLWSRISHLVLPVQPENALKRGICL
Assay [10] concerns the target Alpha-bungarotoxin (Bungarus multicinctus) (UniProt P60615). In words: compounds binding labelled alpha-BTX control protein – biochemical, small-molecule microarray, Alexa647 label, 635/667 nm fluorescence, artefact control for SMM control protein annotation, profiling panel (AID 1117). As to conditions: alpha-BTX-A647 binding fluorescence, higher = more signal.
The target of another assay is Albumin (Bos taurus) (UniProt P02769). In words: compounds binding labelled BSA control protein – biochemical, small-molecule microarray, Alexa647 label, 635/667 nm fluorescence, artefact control for SMM control protein annotation, profiling panel (AID 1118).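 Also: score merges 667 nm emission intensity and signal-to-noise per printed compound spot.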 The settings on record: BSA-A647 binding, fluorescence 635 nm, higher = more signal.
Sequence of Albumin (Bos taurus) (P02769 whole entry, looked up): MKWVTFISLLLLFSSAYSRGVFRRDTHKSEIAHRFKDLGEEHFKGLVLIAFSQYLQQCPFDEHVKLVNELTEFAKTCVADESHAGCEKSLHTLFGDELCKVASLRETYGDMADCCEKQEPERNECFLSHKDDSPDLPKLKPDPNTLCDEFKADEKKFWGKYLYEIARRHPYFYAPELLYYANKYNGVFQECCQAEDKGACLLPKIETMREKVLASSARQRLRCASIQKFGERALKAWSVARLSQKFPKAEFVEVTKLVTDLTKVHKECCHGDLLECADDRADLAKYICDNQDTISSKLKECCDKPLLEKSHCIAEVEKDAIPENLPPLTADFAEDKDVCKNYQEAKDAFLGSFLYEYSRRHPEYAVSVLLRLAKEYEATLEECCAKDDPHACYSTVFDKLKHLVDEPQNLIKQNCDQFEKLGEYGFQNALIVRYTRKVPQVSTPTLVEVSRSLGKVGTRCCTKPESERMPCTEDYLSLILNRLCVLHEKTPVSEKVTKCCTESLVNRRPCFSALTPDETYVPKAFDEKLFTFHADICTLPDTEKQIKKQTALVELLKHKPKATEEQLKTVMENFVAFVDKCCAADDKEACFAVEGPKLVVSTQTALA
The nature of assay [11]: probe aXIP binding to arrayed compounds – biochemical, NeuroSMM set, 635/667 nm fluorescence, primary screen (AID 1119).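 Also: probe is the protein aXip251-270 applied at 1 µg/mL to compound-printed slides; binding of probe to printed compounds measured as 667 nm fluorescence plus signal to noise.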 As to conditions: small-molecule microarray, higher = more signal, called active from +8 up or from −8 down.
Assay [12] is described as follows: probe aNOTCH3 binding on compound microarray – biochemical, small-molecule microarray, 635/667 nm fluorescence, primary screen (AID 1120).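 Also: probe is a biotin-tagged antibody raised against NOTCH3 rather than NOTCH3 protein; score merges spot fluorescence near 667 nm with spot signal to noise.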 As to conditions: higher = more signal.
A short description of assay [13]: probe aNOTCH2 binding on compound microarray – biochemical, small-molecule microarray, 635/667 nm fluorescence, primary screen (AID 1121).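 Also: score merges feature fluorescence read at 667 nm with its signal to noise.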 As to conditions: higher = more signal.
Assay [14] addresses Carbonic anhydrase 2 (Homo sapiens) (UniProt P00918). In words: compounds binding carbonic anhydrase 2 – biochemical, small-molecule microarray, Alexa647-labelled CAII, profiling panel (AID 1122). As to conditions: CAII-A647 binding fluorescence, higher = more signal.
Assay [15] in a line: COS7 lysate on small-molecule microarray, probe aHis, 635 nm (AID 1123).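 Also: z-score combines 667nm fluorescence intensity with signal-to-noise per printed compound spot.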 As to conditions: COS7 cell lysate, fluorescence, higher = more signal.
Assay [16] is described as follows: probe aLAP1 signal on lysate-treated microarray – cell lysate, small-molecule microarray, COS7 lysate, primary screen (AID 1124).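 Also: lysate comes from COS7 cells expressing LAP1 and is applied at 0.3 µg/mL; score merges spot fluorescence near 667 nm with signal-to-noise over triplicate slides.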 The settings on record: probe aLAP1, fluorescence, higher = more signal.
In the next assay the test system is Sam68 (KHDRBS1). The experiment in a line: compounds binding KHDRBS1 protein – biochemical, small-molecule microarray, 635 nm fluorescence, primary screen (AID 1125).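 Also: score merges 667 nm channel intensity with signal to noise over triplicate slides.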 As to conditions: higher = more signal.
Assay [17] relates to Chordin-like protein 2 (CHRDL2). In words: compounds binding chordin-like 2 – biochemical, small-molecule microarray, 635 nm fluorescence, primary screen (AID 1126).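 Also: printed compound slides probed with Chrdl2 protein at 4 µg/mL for 1 h at 4 C; score merges 667 nm emission intensity with signal to noise over three replicate slides.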 As to conditions: fluorescence 635 nm, higher = more signal.
The target in assay [18] is Concanavalin-A (Canavalia ensiformis) (UniProt P02866). In words: compounds binding concanavalin A lectin – biochemical, small-molecule microarray, Alexa647 label, 635 nm, artefact control for SMM control protein annotation, primary screen (AID 1127).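 Also: z combines 667 nm emission intensity with signal-to-noise across three replicate slides.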 As to conditions: ConA-A647 binding fluorescence, higher = more signal.
Sequence of Concanavalin-A (Canavalia ensiformis) (P02866 whole entry, looked up): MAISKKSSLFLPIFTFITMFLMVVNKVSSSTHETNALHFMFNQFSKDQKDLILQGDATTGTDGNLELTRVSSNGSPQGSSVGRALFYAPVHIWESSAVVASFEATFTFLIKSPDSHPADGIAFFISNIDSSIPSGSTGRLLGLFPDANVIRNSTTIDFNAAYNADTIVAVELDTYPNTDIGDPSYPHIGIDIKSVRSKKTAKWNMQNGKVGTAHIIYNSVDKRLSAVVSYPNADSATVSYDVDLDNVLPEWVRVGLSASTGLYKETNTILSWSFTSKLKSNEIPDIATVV

Sequence of Alpha-bungarotoxin (Bungarus multicinctus) (P60615 whole entry, looked up): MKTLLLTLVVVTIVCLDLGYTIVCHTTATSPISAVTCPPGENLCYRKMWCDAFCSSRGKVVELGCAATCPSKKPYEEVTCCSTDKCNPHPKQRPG

On to `CO[C@H]1COC(=O)CC=C[C@H](C)[C@@H](OC)COC(=O)CC=C[C@@H]1C`, for which the composite z-score was -0.366 in [1]; 0.724 in [3]; -1.61 in [4]; -1.87 in [5]; -0.181 in [6]; 0.126 in [7]. In addition, the composite z-score was -0.63 in assay [8]; -0.0807 in [9]; -0.86 in [10]; -0.683 with Albumin (Bos taurus); -0.155 in [12]; -0.14 in assay [13]. For the same compound, the composite z-score in assay [14] is -0.782; in assay [15], -0.702; in assay [16], -0.36; with Sam68 (KHDRBS1) it was -0.294; in assay [17], 1.21; in [18], -1.25. This compound also had a z-score in assay [2] of -0.0985. In addition, the composite Z-score in assay [11] is 0.142 (inactive).

For the compound `CCOC(=O)C[C@H]1[C@H](OC(=O)Cc2ccc3c(c2)OCO3)[C@@H](NC(=O)CC(C)C)c2cc(OCCCO)ccc2N1C(=O)c1ccccc1`, the composite z-score in assay [1] was 0.338; in [3], 0.371; in assay [4] it was -0.278; in assay [5], -0.215; in [6], -0.0478; in assay [7], 0.081. Besides, the composite z-score in assay [8] was 0.161; in assay [9] it was 0.662; in assay [10] it was 0.111; with Albumin (Bos taurus), 0.842; in assay [12], -0.0682; in [13], 0.0972. Moreover, the composite z-score in assay [14] was 0.186; in assay [15], 0.41; in assay [16], -0.0777; in the assay on Sam68 (KHDRBS1), 0.562; in [17] it was 0.133; in assay [18], -1.14. This compound also came in with a z-score in assay [2] of 0.0689. Moreover, the composite Z-score in [11] is 0.312 (inactive).

On to `C=CCC(OC(C)=O)[C@@H]1[C@@H](N(Cc2ccc(-c3ccccc3)cc2)C(=O)c2ccc(C)cc2)c2cc(OCCCO)ccc2N1C(=O)c1ccc(-c2ccccc2)cc1` (stereo not given in full), for which the composite z-score in assay [1] is -0.0852; in assay [3] it was 0.181; in assay [4] it was 0.218; in assay [5], 1.22; in assay [6] it was -0.101; in assay [7], 0.0611. The composite z-score is 0.15 in assay [8]; 0.116 in assay [9]; 0.523 in [10]; 0.101 in the assay with Albumin (Bos taurus); -0.0933 in assay [12]; -0.0664 in assay [13]. For the same compound, the composite z-score in [14] was -0.102; in [15], 0.23; in [16], 0.232; with Sam68 (KHDRBS1), -0.0015; in assay [17], -0.0151; in [18] it was -0.925. In addition, the z-score in assay [2] was -0.13. Further, in assay [11], the composite Z-score is 0.451 (inactive).

Regarding `CO[C@H]1COC(=O)[C@H](CCSC)NC(=O)CC=C[C@@H](C)COC(=O)[C@@H](OCc2ccccc2)C=C[C@@H]1C`, the composite z-score is -0.457 in [1]; 1.23 in [3]; -0.86 in assay [4]; -1.6 in [5]; -0.182 in assay [6]; -0.1 in assay [7]. The composite z-score is -0.541 in assay [8]; -0.0258 in [9]; -0.414 in [10]; -1.35 with Albumin (Bos taurus); -0.0914 in assay [12]; -0.102 in assay [13]. For the same compound, the composite z-score in assay [14] was -0.498; in assay [15], -0.345; in [16], -0.0638; with Sam68 (KHDRBS1) it was 0.51; in assay [17], 1.51; in assay [18], -0.623. In addition, the z-score in assay [2] is -0.704. Also, the composite Z-score in assay [11] is -0.273 (inactive).

For `CC(=O)NCCCC[C@@H]1NC(=O)[C@@H]2C[C@H](C(=O)NCc3ccc(F)cc3)[C@H](c3cccc(OCCO)c3)N2C1=O`, the composite z-score in [1] was 0.843; in [3], -0.0566; in assay [4], -0.286; in assay [5], 0.0377; in assay [6], -0.0836; in assay [7], 0.0469. Also, the composite z-score in [8] is -0.183; in assay [9], 0.436; in assay [10], -0.86; with Albumin (Bos taurus), 0.188; in assay [12], -0.226; in [13] it was 0.0383. Moreover, the composite z-score in [14] was found to be 0.659; in assay [15], 1.07; in [16], 0.19; with Sam68 (KHDRBS1), 0.506; in assay [17], 0.174; in [18], 0.474. The same compound showed a z-score in [2] of -0.0901. For the same compound, the composite Z-score in [11] is 0.328 (inactive).
